Assay results published in the supplement of paper PMC11732987, “Enantioselective OTUD7B fragment discovery through chemoproteomics screening and high-throughput optimisation” (Communications Chemistry, 2025).

How the values were obtained:
Assay in all cases: log2 ratio of Biotin-Ahx-Ub-VS probe labelling (fragment/DMSO); higher = less target engagement (more negative = stronger competition), active = hit call of the paper (q ≤ 0.05, log2 ratio ≤ -1)
Details in all cases: compound concentration: 200 uM; treatment time: 3 h
USP42 = molecular target: T1, USP42 (UniProt Q9H9J4)
T1 sequence (whole entry): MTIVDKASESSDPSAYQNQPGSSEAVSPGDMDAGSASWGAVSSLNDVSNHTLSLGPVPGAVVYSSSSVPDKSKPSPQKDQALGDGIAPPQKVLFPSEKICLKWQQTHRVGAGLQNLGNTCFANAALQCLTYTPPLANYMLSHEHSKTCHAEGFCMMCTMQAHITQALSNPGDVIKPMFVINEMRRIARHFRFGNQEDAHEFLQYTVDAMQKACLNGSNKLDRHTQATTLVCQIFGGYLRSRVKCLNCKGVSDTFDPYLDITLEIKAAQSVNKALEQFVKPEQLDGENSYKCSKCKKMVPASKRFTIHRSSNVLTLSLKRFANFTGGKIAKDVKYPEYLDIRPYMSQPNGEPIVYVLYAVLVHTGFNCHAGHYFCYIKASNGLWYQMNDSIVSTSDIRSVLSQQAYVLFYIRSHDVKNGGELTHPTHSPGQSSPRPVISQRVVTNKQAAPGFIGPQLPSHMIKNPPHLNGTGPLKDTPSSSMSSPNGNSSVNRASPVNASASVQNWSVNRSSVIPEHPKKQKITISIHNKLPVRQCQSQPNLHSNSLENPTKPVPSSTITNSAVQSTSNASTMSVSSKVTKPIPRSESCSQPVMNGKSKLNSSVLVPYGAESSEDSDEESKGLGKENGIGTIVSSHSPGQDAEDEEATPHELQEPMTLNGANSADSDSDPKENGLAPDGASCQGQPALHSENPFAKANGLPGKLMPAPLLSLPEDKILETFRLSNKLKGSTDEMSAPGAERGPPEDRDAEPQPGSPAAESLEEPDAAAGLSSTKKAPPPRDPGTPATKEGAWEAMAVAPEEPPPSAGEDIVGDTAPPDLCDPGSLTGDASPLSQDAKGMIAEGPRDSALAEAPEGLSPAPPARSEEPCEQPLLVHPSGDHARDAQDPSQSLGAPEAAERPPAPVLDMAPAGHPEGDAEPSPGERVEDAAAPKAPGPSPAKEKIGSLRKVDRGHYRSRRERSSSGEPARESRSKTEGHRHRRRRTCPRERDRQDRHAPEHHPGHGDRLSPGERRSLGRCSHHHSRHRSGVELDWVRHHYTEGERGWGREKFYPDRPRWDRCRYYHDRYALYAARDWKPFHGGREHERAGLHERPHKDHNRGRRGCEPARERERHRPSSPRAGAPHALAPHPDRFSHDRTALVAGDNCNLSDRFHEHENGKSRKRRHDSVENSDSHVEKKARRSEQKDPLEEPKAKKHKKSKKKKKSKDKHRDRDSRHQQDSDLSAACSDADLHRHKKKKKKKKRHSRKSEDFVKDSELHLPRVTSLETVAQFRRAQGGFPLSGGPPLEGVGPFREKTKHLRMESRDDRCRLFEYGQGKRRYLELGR
In short: (§1)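 Global-median-normalised Spectronaut label-free quantities were compared by unpaired t-test, and values are average log2 ratios of fragment over vehicle. Only proteins with ≥2 unique peptides were used. HEK293T lysate (495 µg per sample) was treated in triplicate with fragment at 200 µM or vehicle for 3 h and then with Biotin-Ahx-Ub-VS at 0.5 µM final for 1 h. Labelled DUBs were then NeutrAvidin-enriched, digested with LysC and trypsin, and run by diaPASEF LC-MS/MS.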

USP46 = USP46 (UniProt P62068)
Sequence of USP46 (P62068 whole entry): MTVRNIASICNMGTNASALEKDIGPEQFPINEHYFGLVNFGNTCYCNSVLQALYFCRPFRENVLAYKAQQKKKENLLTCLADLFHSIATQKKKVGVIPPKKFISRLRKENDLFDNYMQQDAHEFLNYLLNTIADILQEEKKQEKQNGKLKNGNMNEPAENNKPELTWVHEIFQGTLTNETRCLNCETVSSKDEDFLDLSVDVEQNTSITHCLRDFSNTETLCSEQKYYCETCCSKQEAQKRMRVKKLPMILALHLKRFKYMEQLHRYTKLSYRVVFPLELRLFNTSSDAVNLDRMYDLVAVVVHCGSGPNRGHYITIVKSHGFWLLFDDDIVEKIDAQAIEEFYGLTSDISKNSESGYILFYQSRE
In short: as §1

USP47 = molecular target: T2, USP47 (UniProt Q96K76)
T2 sequence (whole entry): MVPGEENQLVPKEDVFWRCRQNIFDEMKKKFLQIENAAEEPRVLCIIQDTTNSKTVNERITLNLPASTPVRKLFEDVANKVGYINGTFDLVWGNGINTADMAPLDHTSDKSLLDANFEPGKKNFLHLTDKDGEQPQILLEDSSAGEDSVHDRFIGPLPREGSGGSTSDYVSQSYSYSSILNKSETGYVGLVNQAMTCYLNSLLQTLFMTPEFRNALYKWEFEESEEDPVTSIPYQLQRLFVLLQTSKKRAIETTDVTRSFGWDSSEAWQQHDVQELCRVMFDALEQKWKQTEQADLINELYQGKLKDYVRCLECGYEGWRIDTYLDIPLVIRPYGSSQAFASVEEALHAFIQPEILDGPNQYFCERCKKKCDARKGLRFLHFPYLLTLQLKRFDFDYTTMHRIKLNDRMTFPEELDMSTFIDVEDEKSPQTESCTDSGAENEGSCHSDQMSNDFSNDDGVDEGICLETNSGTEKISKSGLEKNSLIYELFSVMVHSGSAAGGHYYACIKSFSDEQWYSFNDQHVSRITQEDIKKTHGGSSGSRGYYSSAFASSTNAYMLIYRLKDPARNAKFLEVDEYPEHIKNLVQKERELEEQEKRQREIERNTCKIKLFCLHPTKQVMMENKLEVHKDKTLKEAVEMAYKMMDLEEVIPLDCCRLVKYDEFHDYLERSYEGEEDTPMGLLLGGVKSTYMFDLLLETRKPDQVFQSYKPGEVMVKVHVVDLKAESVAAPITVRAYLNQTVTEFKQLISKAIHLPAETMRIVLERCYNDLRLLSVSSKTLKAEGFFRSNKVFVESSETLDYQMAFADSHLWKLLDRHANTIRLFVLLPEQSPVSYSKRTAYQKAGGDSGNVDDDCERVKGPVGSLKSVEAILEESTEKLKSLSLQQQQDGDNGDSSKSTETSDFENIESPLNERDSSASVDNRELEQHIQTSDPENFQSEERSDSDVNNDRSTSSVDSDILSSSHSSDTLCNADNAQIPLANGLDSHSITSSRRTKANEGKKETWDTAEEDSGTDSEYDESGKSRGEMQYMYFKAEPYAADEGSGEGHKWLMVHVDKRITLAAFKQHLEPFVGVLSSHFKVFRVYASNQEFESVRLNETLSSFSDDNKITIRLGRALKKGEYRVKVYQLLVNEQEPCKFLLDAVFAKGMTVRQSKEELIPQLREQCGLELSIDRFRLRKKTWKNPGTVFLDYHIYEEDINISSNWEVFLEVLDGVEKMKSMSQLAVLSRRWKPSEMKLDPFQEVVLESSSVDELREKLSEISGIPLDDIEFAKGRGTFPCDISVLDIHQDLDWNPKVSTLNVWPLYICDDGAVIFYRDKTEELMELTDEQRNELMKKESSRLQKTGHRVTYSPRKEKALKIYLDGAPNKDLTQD
In short: as §1

USP48 = molecular target: T3, USP48 (UniProt Q86UV5)
T3 sequence (whole entry): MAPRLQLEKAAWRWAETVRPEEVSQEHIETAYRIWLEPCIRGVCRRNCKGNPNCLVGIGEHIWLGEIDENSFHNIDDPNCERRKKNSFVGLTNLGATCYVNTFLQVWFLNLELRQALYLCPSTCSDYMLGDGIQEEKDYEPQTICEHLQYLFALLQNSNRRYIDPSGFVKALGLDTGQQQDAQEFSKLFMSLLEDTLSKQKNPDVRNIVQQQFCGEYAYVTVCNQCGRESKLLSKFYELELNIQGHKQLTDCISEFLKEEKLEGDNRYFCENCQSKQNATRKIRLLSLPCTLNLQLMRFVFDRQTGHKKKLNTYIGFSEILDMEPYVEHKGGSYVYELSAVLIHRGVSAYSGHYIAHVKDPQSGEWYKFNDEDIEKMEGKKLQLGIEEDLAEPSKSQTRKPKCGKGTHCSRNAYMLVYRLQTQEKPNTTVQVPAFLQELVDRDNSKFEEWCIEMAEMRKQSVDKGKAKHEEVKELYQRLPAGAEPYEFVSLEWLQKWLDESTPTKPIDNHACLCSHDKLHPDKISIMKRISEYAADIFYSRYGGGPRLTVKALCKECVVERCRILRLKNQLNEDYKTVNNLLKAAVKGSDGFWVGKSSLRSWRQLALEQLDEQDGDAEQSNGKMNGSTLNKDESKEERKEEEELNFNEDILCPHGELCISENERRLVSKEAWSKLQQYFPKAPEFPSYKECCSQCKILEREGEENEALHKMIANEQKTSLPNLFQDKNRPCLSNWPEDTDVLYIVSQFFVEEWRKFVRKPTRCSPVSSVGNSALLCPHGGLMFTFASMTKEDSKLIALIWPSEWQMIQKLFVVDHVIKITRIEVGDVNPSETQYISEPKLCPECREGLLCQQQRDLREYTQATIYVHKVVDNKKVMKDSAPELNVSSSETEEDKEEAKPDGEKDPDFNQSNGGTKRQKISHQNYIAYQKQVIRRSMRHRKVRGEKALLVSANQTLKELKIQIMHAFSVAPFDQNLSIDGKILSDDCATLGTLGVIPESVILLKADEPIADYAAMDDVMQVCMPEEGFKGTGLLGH
In short: as §1

USP5 = molecular target: T4, USP5 (UniProt P45974)
T4 sequence (whole entry): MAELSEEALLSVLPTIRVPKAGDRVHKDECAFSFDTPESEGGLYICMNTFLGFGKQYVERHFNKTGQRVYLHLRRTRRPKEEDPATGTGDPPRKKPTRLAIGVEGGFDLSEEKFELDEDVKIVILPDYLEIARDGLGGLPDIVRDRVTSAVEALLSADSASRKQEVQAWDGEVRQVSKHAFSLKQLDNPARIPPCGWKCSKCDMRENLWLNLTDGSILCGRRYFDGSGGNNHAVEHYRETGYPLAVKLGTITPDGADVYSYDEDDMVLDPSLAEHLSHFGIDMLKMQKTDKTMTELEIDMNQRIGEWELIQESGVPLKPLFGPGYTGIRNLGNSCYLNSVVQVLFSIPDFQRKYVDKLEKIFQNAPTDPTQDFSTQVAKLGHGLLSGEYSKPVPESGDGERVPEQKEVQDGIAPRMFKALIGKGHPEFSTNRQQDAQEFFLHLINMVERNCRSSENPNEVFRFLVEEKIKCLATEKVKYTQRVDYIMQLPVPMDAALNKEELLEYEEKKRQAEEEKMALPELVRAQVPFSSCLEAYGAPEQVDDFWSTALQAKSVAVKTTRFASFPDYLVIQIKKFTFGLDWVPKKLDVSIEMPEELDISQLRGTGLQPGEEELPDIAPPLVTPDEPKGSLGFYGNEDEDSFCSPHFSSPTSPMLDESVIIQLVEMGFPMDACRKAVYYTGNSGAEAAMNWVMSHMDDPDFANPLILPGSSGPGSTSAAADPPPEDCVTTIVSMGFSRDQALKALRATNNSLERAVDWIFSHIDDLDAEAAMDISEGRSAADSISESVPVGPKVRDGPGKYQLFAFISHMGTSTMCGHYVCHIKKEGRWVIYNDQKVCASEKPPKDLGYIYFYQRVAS
In short: as §1

USP54 = USP54 (UniProt Q70EL1)
Sequence of USP54 (Q70EL1 whole entry): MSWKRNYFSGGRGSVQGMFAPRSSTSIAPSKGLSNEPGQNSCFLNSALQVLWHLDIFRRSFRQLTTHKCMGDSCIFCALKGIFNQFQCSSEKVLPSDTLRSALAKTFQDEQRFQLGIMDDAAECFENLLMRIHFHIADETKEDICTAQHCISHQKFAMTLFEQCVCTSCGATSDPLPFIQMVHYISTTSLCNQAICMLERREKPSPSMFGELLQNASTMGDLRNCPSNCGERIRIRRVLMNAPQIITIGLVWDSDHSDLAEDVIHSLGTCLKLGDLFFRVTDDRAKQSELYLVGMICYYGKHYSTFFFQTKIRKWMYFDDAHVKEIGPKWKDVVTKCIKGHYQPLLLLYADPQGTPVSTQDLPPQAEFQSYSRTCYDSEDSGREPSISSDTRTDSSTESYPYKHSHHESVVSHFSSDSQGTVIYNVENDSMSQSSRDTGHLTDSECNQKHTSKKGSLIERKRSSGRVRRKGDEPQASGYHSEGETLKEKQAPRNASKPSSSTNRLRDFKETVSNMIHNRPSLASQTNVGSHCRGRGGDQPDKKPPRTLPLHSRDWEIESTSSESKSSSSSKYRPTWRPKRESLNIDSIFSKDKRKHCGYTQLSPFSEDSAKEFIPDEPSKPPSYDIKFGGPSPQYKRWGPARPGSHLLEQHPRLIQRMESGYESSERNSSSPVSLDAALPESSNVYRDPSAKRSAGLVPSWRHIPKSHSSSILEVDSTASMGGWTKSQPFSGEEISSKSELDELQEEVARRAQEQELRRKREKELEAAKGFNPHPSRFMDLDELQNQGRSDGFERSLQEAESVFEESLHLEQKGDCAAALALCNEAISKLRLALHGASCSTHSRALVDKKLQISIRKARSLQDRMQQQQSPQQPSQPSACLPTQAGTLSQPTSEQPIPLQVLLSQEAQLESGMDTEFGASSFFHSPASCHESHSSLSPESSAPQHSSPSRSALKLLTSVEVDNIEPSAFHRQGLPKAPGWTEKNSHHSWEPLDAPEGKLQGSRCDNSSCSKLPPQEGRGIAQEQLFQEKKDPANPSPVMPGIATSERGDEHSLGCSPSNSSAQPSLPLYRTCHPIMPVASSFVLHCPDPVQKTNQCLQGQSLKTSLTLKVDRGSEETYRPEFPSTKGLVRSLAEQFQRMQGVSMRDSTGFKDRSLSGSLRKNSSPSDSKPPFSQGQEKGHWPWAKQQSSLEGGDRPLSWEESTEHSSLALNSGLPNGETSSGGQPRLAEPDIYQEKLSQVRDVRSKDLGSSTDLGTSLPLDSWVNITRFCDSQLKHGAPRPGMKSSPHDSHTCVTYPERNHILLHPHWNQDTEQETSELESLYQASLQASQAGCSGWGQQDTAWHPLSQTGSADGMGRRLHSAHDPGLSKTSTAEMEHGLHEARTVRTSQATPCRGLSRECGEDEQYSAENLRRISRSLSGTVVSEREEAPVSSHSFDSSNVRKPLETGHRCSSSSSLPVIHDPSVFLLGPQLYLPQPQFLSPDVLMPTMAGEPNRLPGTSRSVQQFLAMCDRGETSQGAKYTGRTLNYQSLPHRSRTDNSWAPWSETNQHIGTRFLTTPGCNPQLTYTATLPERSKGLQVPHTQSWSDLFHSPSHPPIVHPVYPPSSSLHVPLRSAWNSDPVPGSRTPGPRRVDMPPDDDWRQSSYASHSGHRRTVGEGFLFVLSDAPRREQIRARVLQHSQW
In short: as §1

USP7 = USP7 (UniProt Q93009)
In short: as §1

USP8 = molecular target: T5, USP8 (UniProt P40818)
T5 sequence (whole entry): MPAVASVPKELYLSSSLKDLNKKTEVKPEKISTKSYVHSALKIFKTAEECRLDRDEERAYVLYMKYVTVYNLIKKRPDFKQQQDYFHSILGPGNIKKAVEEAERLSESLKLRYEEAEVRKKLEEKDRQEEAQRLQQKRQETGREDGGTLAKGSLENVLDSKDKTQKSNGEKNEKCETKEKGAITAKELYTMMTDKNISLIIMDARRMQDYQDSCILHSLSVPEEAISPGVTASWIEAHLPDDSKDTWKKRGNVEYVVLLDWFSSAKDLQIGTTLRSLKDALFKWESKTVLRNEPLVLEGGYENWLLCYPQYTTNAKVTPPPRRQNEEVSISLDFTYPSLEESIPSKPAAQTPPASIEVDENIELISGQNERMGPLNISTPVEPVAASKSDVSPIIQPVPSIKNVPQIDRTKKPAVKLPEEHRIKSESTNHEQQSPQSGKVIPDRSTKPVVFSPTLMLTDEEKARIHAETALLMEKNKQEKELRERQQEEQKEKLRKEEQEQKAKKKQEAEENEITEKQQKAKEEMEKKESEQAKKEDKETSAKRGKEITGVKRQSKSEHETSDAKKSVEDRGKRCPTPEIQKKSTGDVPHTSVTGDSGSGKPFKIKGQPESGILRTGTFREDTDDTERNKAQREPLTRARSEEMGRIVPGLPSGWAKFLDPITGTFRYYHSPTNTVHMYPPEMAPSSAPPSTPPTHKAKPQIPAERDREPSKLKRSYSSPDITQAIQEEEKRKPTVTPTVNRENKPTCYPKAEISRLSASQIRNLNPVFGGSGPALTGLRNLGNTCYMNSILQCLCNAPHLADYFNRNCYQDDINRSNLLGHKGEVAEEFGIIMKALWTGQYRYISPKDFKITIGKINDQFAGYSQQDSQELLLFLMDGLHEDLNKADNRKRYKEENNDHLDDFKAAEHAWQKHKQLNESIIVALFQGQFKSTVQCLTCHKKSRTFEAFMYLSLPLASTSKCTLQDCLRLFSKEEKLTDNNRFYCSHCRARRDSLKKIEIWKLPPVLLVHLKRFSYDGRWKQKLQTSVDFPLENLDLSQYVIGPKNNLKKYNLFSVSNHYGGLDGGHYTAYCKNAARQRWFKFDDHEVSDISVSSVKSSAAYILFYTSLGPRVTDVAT
In short: as §1

USP9X = USP9X (UniProt Q93008)
Sequence of USP9X (Q93008 whole entry): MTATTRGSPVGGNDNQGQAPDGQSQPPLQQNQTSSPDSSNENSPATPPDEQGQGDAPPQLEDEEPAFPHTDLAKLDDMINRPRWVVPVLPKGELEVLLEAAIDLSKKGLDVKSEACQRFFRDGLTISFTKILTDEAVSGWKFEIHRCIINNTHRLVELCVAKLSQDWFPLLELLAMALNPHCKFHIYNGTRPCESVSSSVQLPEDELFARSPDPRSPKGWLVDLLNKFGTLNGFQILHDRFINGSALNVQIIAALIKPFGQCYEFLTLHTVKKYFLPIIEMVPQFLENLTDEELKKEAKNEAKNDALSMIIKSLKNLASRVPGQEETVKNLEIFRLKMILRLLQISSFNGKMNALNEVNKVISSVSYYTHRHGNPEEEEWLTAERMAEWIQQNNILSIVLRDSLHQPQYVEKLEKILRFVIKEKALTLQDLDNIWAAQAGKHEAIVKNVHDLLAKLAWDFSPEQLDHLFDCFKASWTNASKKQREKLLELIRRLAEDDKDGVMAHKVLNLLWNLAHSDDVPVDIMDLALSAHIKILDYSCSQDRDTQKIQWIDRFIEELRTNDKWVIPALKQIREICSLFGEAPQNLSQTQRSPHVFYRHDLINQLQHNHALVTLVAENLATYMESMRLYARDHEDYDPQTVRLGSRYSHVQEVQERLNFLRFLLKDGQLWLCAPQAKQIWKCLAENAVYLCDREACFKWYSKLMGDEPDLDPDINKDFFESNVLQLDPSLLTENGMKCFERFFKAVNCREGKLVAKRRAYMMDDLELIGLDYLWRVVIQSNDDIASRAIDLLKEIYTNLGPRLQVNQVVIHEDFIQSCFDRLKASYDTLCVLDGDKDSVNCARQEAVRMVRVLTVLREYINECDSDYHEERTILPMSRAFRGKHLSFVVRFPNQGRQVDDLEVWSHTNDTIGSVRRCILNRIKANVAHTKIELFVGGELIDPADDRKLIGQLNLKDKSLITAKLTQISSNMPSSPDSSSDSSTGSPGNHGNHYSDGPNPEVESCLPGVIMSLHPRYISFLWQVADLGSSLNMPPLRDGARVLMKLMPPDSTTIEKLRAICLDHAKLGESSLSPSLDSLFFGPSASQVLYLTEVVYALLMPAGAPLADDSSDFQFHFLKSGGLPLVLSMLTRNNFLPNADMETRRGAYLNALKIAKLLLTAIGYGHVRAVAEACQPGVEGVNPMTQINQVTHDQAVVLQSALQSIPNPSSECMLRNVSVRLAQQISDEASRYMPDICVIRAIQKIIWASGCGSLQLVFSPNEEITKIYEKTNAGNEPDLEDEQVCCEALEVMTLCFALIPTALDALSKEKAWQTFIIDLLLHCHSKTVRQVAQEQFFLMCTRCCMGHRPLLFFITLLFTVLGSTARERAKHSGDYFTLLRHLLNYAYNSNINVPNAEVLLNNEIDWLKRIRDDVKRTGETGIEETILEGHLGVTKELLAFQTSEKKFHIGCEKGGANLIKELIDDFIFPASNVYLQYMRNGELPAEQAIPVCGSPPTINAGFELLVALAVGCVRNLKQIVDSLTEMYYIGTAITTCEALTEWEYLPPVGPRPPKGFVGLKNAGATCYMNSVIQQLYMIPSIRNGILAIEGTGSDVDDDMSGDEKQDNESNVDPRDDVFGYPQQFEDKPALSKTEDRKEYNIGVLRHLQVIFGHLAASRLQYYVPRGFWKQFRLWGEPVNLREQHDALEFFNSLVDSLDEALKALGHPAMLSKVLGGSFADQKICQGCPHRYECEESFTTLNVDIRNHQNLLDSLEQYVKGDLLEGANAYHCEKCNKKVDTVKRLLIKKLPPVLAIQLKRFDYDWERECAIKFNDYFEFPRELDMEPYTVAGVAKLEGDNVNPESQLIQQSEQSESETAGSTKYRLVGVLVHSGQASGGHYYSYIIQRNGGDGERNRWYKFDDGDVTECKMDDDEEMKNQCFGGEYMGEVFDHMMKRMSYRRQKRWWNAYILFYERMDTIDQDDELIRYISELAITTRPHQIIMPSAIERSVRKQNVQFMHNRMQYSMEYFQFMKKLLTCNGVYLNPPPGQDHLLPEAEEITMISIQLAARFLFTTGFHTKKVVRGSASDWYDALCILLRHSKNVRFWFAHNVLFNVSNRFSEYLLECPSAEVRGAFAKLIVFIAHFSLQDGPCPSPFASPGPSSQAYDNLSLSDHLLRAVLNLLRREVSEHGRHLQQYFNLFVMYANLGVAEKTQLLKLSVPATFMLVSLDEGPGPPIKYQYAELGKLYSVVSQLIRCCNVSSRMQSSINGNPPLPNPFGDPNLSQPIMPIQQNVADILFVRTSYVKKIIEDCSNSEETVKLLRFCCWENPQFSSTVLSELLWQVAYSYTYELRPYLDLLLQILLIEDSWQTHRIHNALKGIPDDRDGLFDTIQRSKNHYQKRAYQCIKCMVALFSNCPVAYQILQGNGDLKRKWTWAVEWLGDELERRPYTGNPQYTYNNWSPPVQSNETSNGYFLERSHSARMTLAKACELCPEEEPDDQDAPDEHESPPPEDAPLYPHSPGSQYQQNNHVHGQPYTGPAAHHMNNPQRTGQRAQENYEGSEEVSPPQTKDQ
In short: as §1

UniProt O00487 = molecular target: UniProt O00487
Sequence of UniProt O00487 (O00487 whole entry): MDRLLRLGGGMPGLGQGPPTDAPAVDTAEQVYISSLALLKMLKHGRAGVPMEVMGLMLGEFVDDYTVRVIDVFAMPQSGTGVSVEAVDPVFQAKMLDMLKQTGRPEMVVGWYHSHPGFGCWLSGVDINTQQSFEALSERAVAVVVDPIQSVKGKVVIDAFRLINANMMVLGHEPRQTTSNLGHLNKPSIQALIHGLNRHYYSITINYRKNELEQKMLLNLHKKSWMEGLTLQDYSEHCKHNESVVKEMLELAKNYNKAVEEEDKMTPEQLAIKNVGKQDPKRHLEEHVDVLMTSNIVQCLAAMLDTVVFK
In short: as §1

Measured: log2 ratio of Biotin-Ahx-Ub-VS probe labelling

Cc1cccc(NC(=O)[C@@H]2CCCN2C(=O)CCl)n1
inactive: USP42 0.315 | USP46 -0.247 | USP47 -0.448 | USP48 -0.474 | USP5 0.305 | USP54 0.236 | USP7 -0.502 | USP8 -0.358 | USP9X -0.337 | UniProt O00487 -0.177
